From PubChem BioAssay (NCATS)
The source made the active and inactive calls. Calls come from the whole dose curve; as a rule, active = well fitted cell-killing curve with a large enough effect; inconclusive = small, poorly fitted or top-dose-only effect; inactive = flat fitted curve, though single readings scatter.

Test: Cell Viability - LYMP1-002 - Assay at 24 hr (AID 993)
Conditions: LYMP1-002 lymphoblastoid cells viability; series mostly up to 92.2 µM; activity change, negative = cytotoxicity: at the top concentration
From the text: NIH Chemical Genomics Center [NCGC]
NIH Molecular Libraries Screening Centers Network [MLSCN]
National Institutes of Environmental Health Sciences [NIEHS]
National Toxicology Program [NTP]
We have developed a 1536-well cell-based assay for quantitative high throughput screening (qHTS) against a number of cell lines to determine in vitro cytotoxicity of small molecules. This particular assay uses a human lymphoblastoid cell line (LYMP1-002) purchased from Coriell Institute for Medical Research.
NCGC Assay Protocol Summary:
The CellTiter-Glo luminescent cell viability assay (Promega) is a homogeneous method to measure the number of viable cells in culture. The end point readout of this assay is based on quantitation of intracellular ATP, an indicator of metabolic activity, using the luciferase reaction. Luciferase catalyzes the oxidation of beetle Luciferin to oxyluciferin and light in the presence of ATP. The luminescent signal is proportional to amount of ATP present.
Using the CellTiter-Glo luminescent cell viability assay, the amount of cellular ATP was measured in the lymphoblastoid cell line with complete culture medium following compound treatment for 24 hours. The assay was performed in opaque white Kalypsys 1536-well plates. In the screen, tetraoctylammonium bromide was used as positive control. Library compounds were measured for their ability to cause acute toxicity in the cell line, as reflected by a decrease in intracellular ATP levels, in a concentration-dependent manner. […] AC50 values were determined from concentration-response data modeled with the standard Hill equation.
qHTS protocol for CellTiter Glo lymphoblastoid cellular assay
[Step] [Parameter] [Value] [Description]
1. Reagent; 5 uL; 2500 lymphoblastoid cells/well
2. Time; 5 hr; 37 C incubation
4. Controls; 23 nL; Tetraoctylammonium bromide 6.4pM to 92 uM
5. Time; 24 hr; 37 C incubation
6. Reagent; 5 uL; CellTiter Glo reagent
7. Time; 30 min; Room Temperature
8. Detection; Luminescence; Viewlux plate reader
Keywords: cell viability, cytotoxicity, lymphoblastoid cell line, luminescence, NTPHTS, NTPHTS_NCGC, NIEHS, DSSTox, MLSMR, MLSCN, NIH Roadmap, qHTS, NCGC
% is set by controls: 0 for no effect and ±100 for the full control effect; potency is the fitted concentration of half-maximal effect.

SMILES | activity change, negative = cytotoxicity | Potency
C[C@]12CCC(=O)C=C1CC[C@@H]1[C@@H]2CC[C@@]2(C)[C@H]1CC[C@]2(C)O | -12.7% (inactive) | 
CC(C)NC(C)C | 2.14% (inactive) | 
CCCC(C)(COC(N)=O)COC(N)=O | -0.439% (inactive) | 
CCOC(=O)CC(SP(=S)(OC)OC)C(=O)OCC (centres undefined) | 6.34% (inactive) | 
NCCc1ccc(O)cc1 | 3.88% (inactive) | 
O=C(O)CCCc1ccc(N(CCCl)CCCl)cc1 | -20.3% (inactive) | 
CCC(C)(C)c1ccc(O)cc1 | -0.524% (inactive) | 
C[C@]12CCC(=O)C=C1CC[C@@H]1[C@@H]2CC[C@]2(C)C(=O)CC[C@@H]12 |  | inactive
COc1cc(OC)c(OC)cc1C=O | 0.496% (inactive) | 
CC(C)c1cccc(C(C)C)c1O | -4.34% (inactive) | 
Nc1ccccc1 | 6.82% (inactive) | 
Clc1ccc(C(c2ccc(Cl)cc2)C(Cl)(Cl)Cl)cc1 |  | 50.1 µM (active)
CN1C[C@H](C(=O)N[C@]2(C)O[C@@]3(O)[C@@H]4CCCN4C(=O)[C@H](Cc4ccccc4)N3C2=O)C=C2c3cccc4[nH]cc(c34)C[C@H]21 | -21.3% (inactive) | 
C[C@]1(O)CC[C@H]2[C@@H]3CCC4=CC(=O)CC[C@]4(C)[C@@]3(F)[C@@H](O)C[C@@]21C | 1.59% (inactive) | 
COC(=O)C(c1ccccc1)C1CCCCN1 (centres undefined) | 2.45% (inactive) | 
O=P1(N(CCCl)CCCl)NCCCO1 (centres undefined) | -3.45% (inactive) | 
COP(=S)(OC)Oc1ccc(SC)c(C)c1 | -0.309% (inactive) | 
Oc1ccc(Cl)cc1 | 3.37% (inactive) | 
Nc1ccccc1C(=O)O | 6.1% (inactive) | 
